Tau fluor cs – counter-screen for tau fibril formation inhibitors; tau K18 P301L Alexa594 fluorescence, heparin fibrillization; Potency, µM (doses to about 57.7 µM), inactives show top-dose activity change, negative = decrease; 280,000 compounds, 0.93% hits; AID 1463; also: potency is read from the fitted curve at half-maximal effect; % is scaled to controls: 0 for no effect and ±100 for the full control effect; nearly all actives have a fitted effect of over 55% in size
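Human K18 P301L tau (15 uM unlabeled plus 0.24 uM Alexa 594-labeled, final) in 100 mM sodium acetate pH 7 was mixed with compound and 20 uM heparin and incubated 6 hr at 37 C.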
Tau fibril FP – inhibitors of human tau fibril formation; K18 P301L tau heparin fibrillization, Alexa594 FP, 6 h; Potency, µM (doses to about 57.7 µM), for inactives: at the top dose activity, negative = inhibition, hits mostly inhibitors; 280,000 compounds, 0.39% hits; AID 1468; also: potency is read from the fitted curve at half-maximal effect; % is scaled to controls: 0 for no effect and ±100 for the full control effect; nearly all actives have a fitted effect of over 55% in size
Target sequence (P10636 561-689 P618L limits assumed): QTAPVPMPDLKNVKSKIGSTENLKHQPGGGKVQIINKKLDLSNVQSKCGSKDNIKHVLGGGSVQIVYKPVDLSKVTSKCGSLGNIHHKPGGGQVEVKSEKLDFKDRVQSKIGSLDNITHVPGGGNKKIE
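Human K18 P301L fragment (15 uM unlabeled plus 0.24 uM Alexa 594-labeled) in 100 mM sodium acetate pH 7 with compound, aggregation induced by 20 uM heparin for 6 hr at 37 C. ThT (30 uM) added for 1 hr, then Alexa 594 FP read.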
CBFb RUNX1 block – blocks binding between human CBF-beta and RUNX1; Q01196+Q13951; AlphaScreen CBFb-His/RUNX1-biotin binding, biochemical; Potency, µM (top dose mostly 59.8 µM), without a hit: at the top dose activity, negative = inhibition, hits mostly inhibitors; 230,000 tested, under 10 active; also: % of control where 0% means no effect
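CBF-beta (His) and RUNX1 (biotin), 30 nM each; 20 min preassociation; + compound, 15 min; + beads 50 ng each (Ni, streptavidin), 90 min; RT; AlphaScreen read.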
LMNA splice mod – LMNA splicing modulation; Potency, µM (titrated, usually from 46.1 µM), for inactives: at the top dose ratio change, negative = inhibition, hits mostly inhibitors; HeLa LMNA splicing GFP/RFP minigene ratio, 48 h; 200,000 compounds, 0.01% hits; active = well fitted inhibition curve with a large enough effect in the signal ratio, with a control signal flat, not every such curve was filed as active; inconclusive = small, poorly fitted or top-dose-only effect, or effect the other way, or a change in a side signal; the % refers to the signal ratio; also: potency is read from the fitted curve at half-maximal effect; % is scaled to controls: 0 for no effect and ±100 for the full control effect
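S3 HeLa stable clones carrying a lamin A-EGFP splicing minigene plus DsRed2 were seeded at 600 cells/well in Opti-MEM with 2% FBS, pin-dosed and incubated 48 h at 37°C. Acumen cytometry (488 nm) gave the GFP/RFP total-intensity ratio.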
JMJD2E inh – inhibitors of human JMJD2E histone demethylase; AID 2147; JMJD2E catalytic domain, FDH-coupled NADH fluorescence (FDH is formaldehyde dehydrogenase); Potency, µM (series often up to 57.1 µM), for the others: at the highest dose activity change, negative = inhibition, most hits filed as inhibitors; B2RXH2; 230,000 compounds, 1.6% hits; active = well fitted inhibition curve with a large enough effect, not every such curve was filed as active; inconclusive = small, poorly fitted or top-dose-only effect, or another doubt; inactive = no such curve, though single readings can be large or run the other way;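 also: potency is read from the fitted curve at half-maximal effect; 0% = wells with enzyme and -100% = buffer wells without enzyme; nearly all actives have a fitted effect of over 50% in size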
Target sequence (B2RXH2 1-337 limits assumed): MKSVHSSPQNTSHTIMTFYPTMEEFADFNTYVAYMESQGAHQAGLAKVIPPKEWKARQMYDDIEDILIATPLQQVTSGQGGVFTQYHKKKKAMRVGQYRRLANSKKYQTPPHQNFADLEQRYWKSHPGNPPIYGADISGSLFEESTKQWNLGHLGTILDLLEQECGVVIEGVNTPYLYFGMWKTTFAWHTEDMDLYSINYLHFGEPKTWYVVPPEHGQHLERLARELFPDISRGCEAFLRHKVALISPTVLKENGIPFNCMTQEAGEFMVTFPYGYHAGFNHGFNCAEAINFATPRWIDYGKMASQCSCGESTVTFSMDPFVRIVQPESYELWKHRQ
Tau fibril ThT – blocks human tau fibril formation measured by thioflavin T; P10636; recombinant tau K18 P301L, heparin-induced fibrillization, ThT fluorescence; Potency, µM (series often up to 57.4 µM), for inactives: at the top dose activity, negative = inhibition, hits mostly inhibitors; 270,000 compounds, 2.1% hits; also: potency is read from the fitted curve at half-maximal effect; % is scaled to controls: 0 for no effect and ±100 for the full control effect; nearly all actives have a fitted effect of over 55% in size
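ThT emission at 510 nm, taken 1 hr after adding 30 uM dye, quantifies aggregates formed when 20 uM heparin acts on human tau K18 P301L for 6 hr at 37 C.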
* = called active by the depositor; u = inconclusive; x = no result given; ! = not confirmed by another sample; [ ] = dose if it differs, or a comment. The list is not random: actives were taken first. Their share in the collection is about 3.2%. Unless noted, calls follow the shape of the dose curve; as a rule, active = well fitted curve in the direction sought with a large enough effect; inconclusive = small, poorly fitted or top-dose-only effect, or another doubt; inactive = no such curve, though single readings can be large; an effect the other way counts as inactive or inconclusive.

SMILES | Tau fluor cs | Tau fibril FP | CBFb RUNX1 block | LMNA splice mod | JMJD2E inh | Tau fibril ThT
O=C(CCC(=O)Nc1ccc(F)cc1)N/N=C/c1ccc(O)cc1O | -15.7% | 2.3% | -16.9% | x | 25.1µM* | u
Cc1cc(OCC(=O)Nc2ccc(C(=O)OC3CCCCC3)cc2)cc(C)c1Cl | -19.4% | u | x | x | x | -6.4%
O=C(N/N=C/c1ccccc1[N+](=O)[O-])c1ccc2c(c1)OCCO2 | -12.8% | 6.8% | 6.7% | x | 13.5% | u
CCCN1CCC(=O)N(C(CSc2ccc(OC)cc2)CC(C)C)CC1 (centres undefined) | x | x | 7.6% | x | x | x
Cc1sc2c(c1C)c(=O)n(Cc1ccccc1)c(=O)n2CC(=O)Nc1cccc(Cl)c1 | -24.4% | 31.6µM* | x | x | x | u
COc1ccc(C(=O)c2sc(Nc3ccccc3)c(C(=O)Nc3ccc(OC)c(OC)c3)c2N)cc1 | 15.8µM*[quencher] | u | u | 9.0% | -17.7% | 15.8µM*
CCOC(=O)Nc1ccc(NCc2ccc(F)cc2)nc1N | u | u | -23.4% | -29.6% | u | 17.8µM*
Brc1ccc2ncnc(Nc3ccc(N4CCOCC4)cc3)c2c1 | u | 9.9% | -26.0% | u | -6.2% | 8.91µM*
Oc1ccc(-c2nc(-c3ccccc3)c(-c3ccc(Br)cc3)[nH]2)cc1 | 8.91µM*[quencher] | u | x | x | x | 28.2µM*
CCn1ccnc1CN1CCc2c([nH]c3ccccc23)C1C(C)(C)C (centres undefined) | -12.8% | -9.2% | -1.5% | x | -21.8% | -13.4%
Fc1c(F)c(F)c(N/N=C/c2c[nH]c3ccccc23)c(F)c1F | 7.08µM*[quencher] | u | -3.0% | -28.2% | -2.1% | 12.6µM*
CSc1nsc(/C=C/Nc2ccc(O)cc2C)c1C#N | u | 25.1µM* | u | 23.3%[46 µM] | 12.6µM* | 15.8µM*
Cc1ccc(/C=C2/C(=O)c3ccc(C(=O)O)cc3C2=O)o1 | -20.1% | u | u | -2.1%[46 µM] | -22.8% | 5.62µM*
O=C(/C=C/c1cccc([N+](=O)[O-])c1)NC(=S)Nc1cccc(NC(=O)c2ccccc2Cl)c1 | u | -2.0% | -4.2% | 14.5% | 1.4% | u
O=C(/C=C/c1ccc(O)c(O)c1)NC(=O)c1ccccc1O | -28.8% | 8.6% | u | x | 14.1µM* | u
Oc1ccc(-c2nc3ccccc3s2)cc1 | u | -5.9% | 12.6% | u | u | -15.6%
O=C(O)CC/C(=N/Nc1ccc([N+](=O)[O-])cc1)C(=O)O | -16.4% | -15.7% | 10.6% | x | -9.1% | u
Cc1ccc(CS(=O)(=O)c2ncc(Cl)c(C(=O)Nc3nc4ccc(F)cc4s3)n2)cc1 | -23.9% | -10.7% | x | x | x | 14.1µM*
Cc1ccc(NC2=C/C(=N\S(=O)(=O)c3cccs3)c3ccccc3C2=O)c(C)c1 | u | 2.0% | x | u | -2.3% | u
COc1cccc2cc(-c3nc4sc(C(=O)Nc5ccc(F)cc5F)c(C)c4c(=O)[nH]3)c(=O)oc12 | -8.8% | -4.3% | x | 0.6%[46 µM] | x | -0.8%
Nc1nonc1C(=O)N/N=C/c1cc(Br)ccc1O | -11.2% | 9.0% | u | u | 3.55µM* | u
CC(C)CC(CSc1ccc(Br)cc1)N1CCN(CCc2ccccc2)CCC1=O (centres undefined) | x | x | 10.1% | x | x | x
COC(=O)c1sc(N2C(=O)c3oc4ccc(C)cc4c(=O)c3C2c2ccc(O)c(OC)c2)nc1C (centres undefined) | u | 3.4% | x | x | x | u
O=C(N/N=C/c1cc([N+](=O)[O-])ccc1O)c1ccncc1 | -9.3% | 10.9% | -7.7% | x | 10µM* | u
Cc1nn(-c2ccccc2)c(OC(=O)c2ccc(Br)cc2)c1S(=O)(=O)c1ccccc1 | -20.6% | -0.4% | x | x | x | -19.2%
SMILES | Tau fluor cs | Tau fibril FP | CBFb RUNX1 block | LMNA splice mod | JMJD2E inh | Tau fibril ThT
CCOC(=O)c1cnc2ccc(C)cc2c1Nc1ccc(N2CCOCC2)cc1 | u | u | u | u | -5.2% | 28.2µM*
O=C(O)c1ccc(-c2c3nc(c(-c4ccc(C(=O)O)cc4)c4ccc([n-]4)c(-c4ccc(C(=O)O)cc4)c4nc(c(-c5ccc(C(=O)O)cc5)c5ccc2[n-]5)C=C4)C=C3)cc1.[Mn+3] | x | x | 20.4% | x | x | x
O=C(/C=C/c1ccc(F)cc1)c1cc(Br)ccc1O | -10.4% | 1.0% | 17.5% | x | 7.0% | u
C=CCN1C(=O)/C(=c2\sc3nc(=O)c(Cc4ccccc4)nn3c2=O)c2ccccc21 | -23.4% | u | -17.3% | u | -11.8% | 17.8µM*
COc1cc2c3c(c1)/C(=C1/SC(NC(C)=O)=NC1=O)C(=O)N3C(C)(C)C=C2C | 14.1µM*[quencher] | u | -13.9% | -1.4% | 0.2% | 15.8µM*
C=CCc1cccc(/C=N/NC(=O)c2ccccc2OC)c1O | -28.3% | -1.3% | -0.1% | -6.5%[9.22 µM] | 31.6µM* | -3.3%
Cc1oc(-c2ccc(C(=O)NCc3ccc(N(C)C)cc3)cc2)nc1COc1ccccc1 | -16.0% | -3.8% | x | x | x | -3.0%
CC(C(=O)Nc1ccc(OCc2ccccc2)cc1)N1CCCC1 (centres undefined) | -0.3% | -4.0% | 5.0% | 3.9%[46 µM] | -4.3% | 0.4%
COC(=O)c1cc(-c2ccc(OC)c(OC)c2)n[nH]1 | -10.1% | -9.5% | -3.3% | 1.8% | 4.2% | u
CCCCCOc1ccc(Cn2c(=O)oc3ccc(C)cc32)cc1OC | -15.2% | -1.1% | x | x | x | -4.9%
COc1cccc(C(=O)Nc2ccc(S(=O)(=O)N(Cc3ccccc3)c3ccccc3)cc2)c1 | u | 10µM* | x | u | x | 0.5%
O=C(COc1ccc(F)cc1)Nc1nnc(S(=O)(=O)N2CCc3ccccc32)s1 | -26.4% | -1.5% | x | -17.1%[46 µM] | x | 2.82µM*
Cc1cc(SCC(=O)N/N=C/c2ccc(O)c(O)c2O)c(C)cc1Br | 14.1µM*[quencher] | 12.6µM* | -18.7% | u | 10µM* | 7.94µM*
CC(=O)c1ccc(NC(=O)c2c3c(nc4ccccc24)C(=O)N(C2CCCCC2)C3)cc1 | -7.6% | 5.6% | x | u | x | -1.7%
CC(C)c1cc(Nc2cccc(O)c2)cc(C(C)C)c1O | u | u | -8.3% | -15.7% | 0.1% | 31.6µM*
COc1ccc2[nH]c3nc(SCC(=O)Nc4ccc5c(c4)OCO5)nnc3c2c1 | -19.1% | -11.5% | 1.9% | 17.5% | -0.1% | u
COc1ccccc1OCCn1cc(/C=N/NC(=O)c2ccncc2)c2ccccc21 | 12.6µM*[quencher] | u | -15.4% | x | -9.4% | u

From PubChem
